Measured values published in the supplement of paper PMC5662767.
Where a name gives a salt, the structure may show the parent alone.

Test system: Drosophila S2 cl14 SmoIP sensor cells
Experiment: normalized SmoIP GFP fluorescence (untreated unstimulated = 0%, untreated Hh-stimulated = 100%); higher = more Smo activation sensor fluorescence
Conditions: compound concentration: 2 uM, 24 h
[1] = stimulation: Hh conditioned medium (+Hh)
[2] = stimulation: mock conditioned medium (-Hh)
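Further: flow cytometry read-out as median GFP intensity of gated cells, compounds added 30 min before Hh-conditioned or mock medium, mock-treated cells serving as unstimulated baseline.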

COC(=O)[C@H](c1ccccc1Cl)N1CCc2sccc2C1 [Clopidogrel-bisulfate]
normalized SmoIP GFP fluorescence [1]: 113% | normalized SmoIP GFP fluorescence [2]: 2.97%

O=C(O)Cn1nnc(-c2cc(N3CCC(Oc4cc(F)ccc4Br)CC3)no2)n1
normalized SmoIP GFP fluorescence [1]: 80.4% | normalized SmoIP GFP fluorescence [2]: 13.3%

CNC(=O)CN1CCC(Oc2cc3c(Nc4cccc(Cl)c4F)ncnc3cc2OC)CC1
normalized SmoIP GFP fluorescence [1]: 112% | normalized SmoIP GFP fluorescence [2]: -3.72%

COCCOc1ccc2c(c1)ncn2-c1ccc2cccc(N3CCC(N)CC3)c2n1
normalized SmoIP GFP fluorescence [1]: 264% | normalized SmoIP GFP fluorescence [2]: 80%

O=C(NC[C@H](O)CO)c1ccncc1Nc1ccc(I)cc1F
normalized SmoIP GFP fluorescence [1]: 182% | normalized SmoIP GFP fluorescence [2]: 46.7%

CCCc1nn(C)c2c(=O)[nH]c(-c3cc(S(=O)(=O)N4CCN(C)CC4)ccc3OCC)nc12 [Sildenafil-citrate]
normalized SmoIP GFP fluorescence [1]: 76.3% | normalized SmoIP GFP fluorescence [2]: -1.88%

Cc1cc(O)c2c(c1)C(=O)c1cccc(O)c1C2=O [Chrysophanic-acid-Chrysophanol]
normalized SmoIP GFP fluorescence [1]: 133% | normalized SmoIP GFP fluorescence [2]: -7.42%

O=C1CN2Cc3c(ccc(Cl)c3Cl)N=C2N1 [anagrelide-hydrochloride]
normalized SmoIP GFP fluorescence [1]: 108% | normalized SmoIP GFP fluorescence [2]: -2.31%

CN1CCc2c(c3ccccc3n2Cc2ccc(C(=O)NO)cc2)C1 [tubastatin-a-hcl]
normalized SmoIP GFP fluorescence [1]: 101% | normalized SmoIP GFP fluorescence [2]: -1.83%

COc1cccc2cc(-c3nc([C@H]4CC[C@H](C(=O)O)CC4)n4ncnc(N)c34)[nH]c12
normalized SmoIP GFP fluorescence [1]: 54.2% | normalized SmoIP GFP fluorescence [2]: -5.17%

C[C@]1(c2nc3c(C(N)=O)cccc3[nH]2)CCCN1
normalized SmoIP GFP fluorescence [1]: 117% | normalized SmoIP GFP fluorescence [2]: -2.96%

COc1ccc(Cn2ccc3ccc(C(=O)NO)cc32)cc1
normalized SmoIP GFP fluorescence [1]: 111% | normalized SmoIP GFP fluorescence [2]: -8.59%

COc1ccc(-c2oc3c(CC=C(C)C)c(O[C@@H]4O[C@H](CO)[C@@H](O)[C@H](O)[C@H]4O)cc(O)c3c(=O)c2O[C@@H]2O[C@@H](C)[C@H](O)[C@@H](O)[C@H]2O)cc1 [Icariin]
normalized SmoIP GFP fluorescence [1]: 92.7% | normalized SmoIP GFP fluorescence [2]: -3.27%
